What was measured:
[1] = target: T1, Serine/threonine-protein kinase 3 (Homo sapiens) (UniProt Q13188); settings: at 1 µM
T1 sequence (whole entry): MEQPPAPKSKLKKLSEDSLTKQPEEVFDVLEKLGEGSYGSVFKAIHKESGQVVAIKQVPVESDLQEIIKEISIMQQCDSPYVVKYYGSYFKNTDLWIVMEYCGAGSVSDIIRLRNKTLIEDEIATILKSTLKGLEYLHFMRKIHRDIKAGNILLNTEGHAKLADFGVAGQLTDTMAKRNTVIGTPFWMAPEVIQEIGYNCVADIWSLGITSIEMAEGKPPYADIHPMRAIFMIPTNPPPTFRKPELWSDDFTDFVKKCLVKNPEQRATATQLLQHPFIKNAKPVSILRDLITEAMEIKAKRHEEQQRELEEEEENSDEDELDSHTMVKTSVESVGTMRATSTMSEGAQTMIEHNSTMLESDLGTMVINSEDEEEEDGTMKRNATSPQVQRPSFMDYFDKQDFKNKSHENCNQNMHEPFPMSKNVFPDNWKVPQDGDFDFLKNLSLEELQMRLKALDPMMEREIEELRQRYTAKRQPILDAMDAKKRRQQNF

[2] = target: T1, Serine/threonine-protein kinase 3 (Homo sapiens); settings: at 10 µM
[3] = target: Serine/threonine-protein kinase 24 (Homo sapiens) (UniProt Q9Y6E0); settings: at 1 µM
[4] = target: Serine/threonine-protein kinase 24 (Homo sapiens) (UniProt Q9Y6E0); settings: at 10 µM
[5] = target: T2, Tyrosine-protein kinase Mer (Homo sapiens) (UniProt Q12866); settings: at 1 µM
T2 sequence (whole entry): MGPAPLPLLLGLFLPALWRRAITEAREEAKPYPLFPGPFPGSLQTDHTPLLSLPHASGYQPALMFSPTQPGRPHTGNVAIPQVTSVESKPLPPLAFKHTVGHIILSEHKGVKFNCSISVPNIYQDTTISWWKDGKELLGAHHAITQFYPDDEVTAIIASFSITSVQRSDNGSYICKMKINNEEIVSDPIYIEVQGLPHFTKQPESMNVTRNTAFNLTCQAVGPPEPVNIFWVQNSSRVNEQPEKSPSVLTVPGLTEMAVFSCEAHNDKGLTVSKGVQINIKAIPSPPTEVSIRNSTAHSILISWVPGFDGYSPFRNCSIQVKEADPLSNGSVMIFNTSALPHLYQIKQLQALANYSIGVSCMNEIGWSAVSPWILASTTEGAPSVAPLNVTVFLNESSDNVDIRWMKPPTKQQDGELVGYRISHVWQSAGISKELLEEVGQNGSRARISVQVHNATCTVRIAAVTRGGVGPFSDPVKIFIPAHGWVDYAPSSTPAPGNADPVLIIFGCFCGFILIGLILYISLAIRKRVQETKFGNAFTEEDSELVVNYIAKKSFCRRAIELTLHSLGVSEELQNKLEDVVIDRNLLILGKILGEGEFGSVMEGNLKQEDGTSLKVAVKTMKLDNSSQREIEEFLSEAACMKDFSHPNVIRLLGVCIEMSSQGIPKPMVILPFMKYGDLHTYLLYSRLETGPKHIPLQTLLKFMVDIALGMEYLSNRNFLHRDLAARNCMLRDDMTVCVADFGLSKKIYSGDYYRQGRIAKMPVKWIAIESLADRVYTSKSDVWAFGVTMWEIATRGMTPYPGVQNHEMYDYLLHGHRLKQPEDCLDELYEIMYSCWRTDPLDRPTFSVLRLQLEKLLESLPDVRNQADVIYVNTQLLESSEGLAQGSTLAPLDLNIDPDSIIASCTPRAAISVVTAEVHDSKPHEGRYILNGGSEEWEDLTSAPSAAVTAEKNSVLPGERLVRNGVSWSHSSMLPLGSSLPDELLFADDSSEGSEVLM

[6] = target: T2, Tyrosine-protein kinase Mer (Homo sapiens); settings: at 10 µM
[7] = target: Hepatocyte growth factor receptor (Homo sapiens) (UniProt P08581); settings: at 1 µM
[8] = target: Hepatocyte growth factor receptor (Homo sapiens) (UniProt P08581); settings: at 10 µM
[9] = target: MAP kinase-interacting serine/threonine-protein kinase 2 (Homo sapiens) (UniProt Q9HBH9); settings: at 1 µM
[10] = target: MAP kinase-interacting serine/threonine-protein kinase 2 (Homo sapiens) (UniProt Q9HBH9); settings: at 10 µM
[11] = target: T3, Muscle, skeletal receptor tyrosine-protein kinase (Homo sapiens) (UniProt O15146); settings: at 1 µM
T3 sequence (whole entry): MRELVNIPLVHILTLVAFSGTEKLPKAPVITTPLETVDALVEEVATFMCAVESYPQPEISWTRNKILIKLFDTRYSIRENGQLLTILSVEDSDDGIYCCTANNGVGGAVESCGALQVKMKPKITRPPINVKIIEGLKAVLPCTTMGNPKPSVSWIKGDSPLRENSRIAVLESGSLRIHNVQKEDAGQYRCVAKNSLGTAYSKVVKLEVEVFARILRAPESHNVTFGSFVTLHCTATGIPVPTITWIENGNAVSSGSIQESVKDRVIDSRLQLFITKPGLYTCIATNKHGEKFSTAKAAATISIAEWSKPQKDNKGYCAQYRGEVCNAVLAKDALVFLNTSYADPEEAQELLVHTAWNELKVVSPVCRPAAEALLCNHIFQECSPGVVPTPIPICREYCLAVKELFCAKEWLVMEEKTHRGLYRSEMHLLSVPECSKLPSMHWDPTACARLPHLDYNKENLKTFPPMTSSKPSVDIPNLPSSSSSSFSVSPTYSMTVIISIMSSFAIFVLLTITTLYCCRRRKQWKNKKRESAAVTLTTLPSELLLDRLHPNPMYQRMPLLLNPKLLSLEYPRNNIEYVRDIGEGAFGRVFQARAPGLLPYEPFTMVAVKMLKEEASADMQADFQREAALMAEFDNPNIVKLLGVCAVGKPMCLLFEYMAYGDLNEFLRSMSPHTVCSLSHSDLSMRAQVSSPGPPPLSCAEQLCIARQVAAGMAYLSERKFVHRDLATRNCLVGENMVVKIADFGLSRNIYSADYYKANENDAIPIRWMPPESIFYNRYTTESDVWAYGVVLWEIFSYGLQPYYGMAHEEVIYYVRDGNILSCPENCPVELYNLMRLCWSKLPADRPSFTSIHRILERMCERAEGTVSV

[12] = target: T3, Muscle, skeletal receptor tyrosine-protein kinase (Homo sapiens); settings: at 10 µM
[13] = target: T4, Serine/threonine-protein kinase Nek11 (Homo sapiens) (UniProt Q8NG66); settings: at 1 µM
T4 sequence (whole entry): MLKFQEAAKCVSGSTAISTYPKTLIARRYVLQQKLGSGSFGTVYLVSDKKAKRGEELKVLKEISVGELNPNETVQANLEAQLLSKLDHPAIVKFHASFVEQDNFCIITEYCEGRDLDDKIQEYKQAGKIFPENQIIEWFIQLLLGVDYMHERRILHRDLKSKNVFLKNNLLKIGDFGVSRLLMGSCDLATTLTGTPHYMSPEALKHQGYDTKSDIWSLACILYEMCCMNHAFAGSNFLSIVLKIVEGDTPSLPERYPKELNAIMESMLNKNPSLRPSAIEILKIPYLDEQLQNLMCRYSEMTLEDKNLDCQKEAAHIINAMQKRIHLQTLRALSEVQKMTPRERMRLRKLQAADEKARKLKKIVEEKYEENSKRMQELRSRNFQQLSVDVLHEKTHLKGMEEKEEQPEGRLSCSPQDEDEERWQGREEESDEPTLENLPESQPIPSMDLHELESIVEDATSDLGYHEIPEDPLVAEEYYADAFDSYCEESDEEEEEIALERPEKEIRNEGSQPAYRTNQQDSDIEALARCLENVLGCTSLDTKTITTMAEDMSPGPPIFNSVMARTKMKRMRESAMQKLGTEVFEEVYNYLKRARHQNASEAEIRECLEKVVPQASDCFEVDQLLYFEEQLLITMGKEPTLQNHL

[14] = target: T4, Serine/threonine-protein kinase Nek11 (Homo sapiens); settings: at 10 µM
[15] = target: T5, Serine/threonine-protein kinase Nek2 (Homo sapiens) (UniProt P51955); settings: at 1 µM
T5 sequence (whole entry): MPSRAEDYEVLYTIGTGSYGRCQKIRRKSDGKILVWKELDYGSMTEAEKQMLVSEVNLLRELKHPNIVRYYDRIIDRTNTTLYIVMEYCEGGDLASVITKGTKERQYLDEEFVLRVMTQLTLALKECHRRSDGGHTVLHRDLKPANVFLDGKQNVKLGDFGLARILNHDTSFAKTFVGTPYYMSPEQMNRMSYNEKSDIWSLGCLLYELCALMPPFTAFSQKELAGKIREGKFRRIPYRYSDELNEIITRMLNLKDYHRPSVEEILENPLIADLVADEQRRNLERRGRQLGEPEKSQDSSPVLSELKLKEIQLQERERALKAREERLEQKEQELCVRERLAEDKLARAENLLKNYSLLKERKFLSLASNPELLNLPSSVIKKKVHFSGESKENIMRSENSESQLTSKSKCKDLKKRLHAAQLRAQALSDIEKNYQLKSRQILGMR

[16] = target: T5, Serine/threonine-protein kinase Nek2 (Homo sapiens); settings: at 10 µM
[17] = target: T6, Serine/threonine-protein kinase Nek3 (Homo sapiens) (UniProt P51956); settings: at 1 µM
T6 sequence (whole entry): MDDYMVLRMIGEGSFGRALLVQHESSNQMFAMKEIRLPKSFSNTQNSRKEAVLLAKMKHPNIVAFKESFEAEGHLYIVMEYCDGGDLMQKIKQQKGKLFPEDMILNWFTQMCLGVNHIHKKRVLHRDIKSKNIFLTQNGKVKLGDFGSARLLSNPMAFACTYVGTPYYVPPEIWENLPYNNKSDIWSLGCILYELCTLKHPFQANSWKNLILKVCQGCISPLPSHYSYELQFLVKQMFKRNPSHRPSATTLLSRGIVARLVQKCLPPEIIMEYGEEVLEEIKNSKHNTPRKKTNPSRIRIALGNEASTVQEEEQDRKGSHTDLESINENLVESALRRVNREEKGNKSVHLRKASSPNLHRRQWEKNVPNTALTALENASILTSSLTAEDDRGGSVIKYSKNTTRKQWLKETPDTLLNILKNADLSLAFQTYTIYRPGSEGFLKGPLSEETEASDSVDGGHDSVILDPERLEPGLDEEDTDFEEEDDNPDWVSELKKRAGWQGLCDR

[18] = target: T6, Serine/threonine-protein kinase Nek3 (Homo sapiens); settings: at 10 µM
[19] = target: Serine/threonine-protein kinase tousled-like 2 (Homo sapiens) (UniProt Q86UE8); settings: at 1 µM
[20] = target: Serine/threonine-protein kinase tousled-like 2 (Homo sapiens) (UniProt Q86UE8); settings: at 10 µM

Chain of Serine/threonine-protein kinase tousled-like 2 (Homo sapiens) (Q86UE8 whole entry, looked up): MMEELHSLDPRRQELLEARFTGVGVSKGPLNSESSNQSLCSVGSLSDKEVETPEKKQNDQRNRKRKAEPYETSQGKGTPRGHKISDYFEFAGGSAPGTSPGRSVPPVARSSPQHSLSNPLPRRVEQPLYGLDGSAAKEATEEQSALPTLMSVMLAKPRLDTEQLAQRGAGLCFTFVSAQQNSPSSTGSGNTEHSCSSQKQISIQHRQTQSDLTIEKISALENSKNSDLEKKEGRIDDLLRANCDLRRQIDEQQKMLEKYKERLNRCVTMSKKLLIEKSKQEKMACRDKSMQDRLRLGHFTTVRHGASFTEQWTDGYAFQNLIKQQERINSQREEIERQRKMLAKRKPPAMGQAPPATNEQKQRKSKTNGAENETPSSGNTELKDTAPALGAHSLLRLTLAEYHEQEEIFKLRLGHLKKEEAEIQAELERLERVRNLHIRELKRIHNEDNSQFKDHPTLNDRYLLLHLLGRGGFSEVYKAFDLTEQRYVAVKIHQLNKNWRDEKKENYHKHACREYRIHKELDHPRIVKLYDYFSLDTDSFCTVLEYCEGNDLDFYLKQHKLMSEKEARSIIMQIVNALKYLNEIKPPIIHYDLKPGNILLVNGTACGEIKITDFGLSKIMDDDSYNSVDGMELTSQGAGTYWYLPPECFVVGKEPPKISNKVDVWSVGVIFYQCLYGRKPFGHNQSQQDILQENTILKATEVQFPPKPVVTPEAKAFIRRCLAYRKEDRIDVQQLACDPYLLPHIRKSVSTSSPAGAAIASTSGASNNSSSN
Chain of Hepatocyte growth factor receptor (Homo sapiens) (P08581 whole entry): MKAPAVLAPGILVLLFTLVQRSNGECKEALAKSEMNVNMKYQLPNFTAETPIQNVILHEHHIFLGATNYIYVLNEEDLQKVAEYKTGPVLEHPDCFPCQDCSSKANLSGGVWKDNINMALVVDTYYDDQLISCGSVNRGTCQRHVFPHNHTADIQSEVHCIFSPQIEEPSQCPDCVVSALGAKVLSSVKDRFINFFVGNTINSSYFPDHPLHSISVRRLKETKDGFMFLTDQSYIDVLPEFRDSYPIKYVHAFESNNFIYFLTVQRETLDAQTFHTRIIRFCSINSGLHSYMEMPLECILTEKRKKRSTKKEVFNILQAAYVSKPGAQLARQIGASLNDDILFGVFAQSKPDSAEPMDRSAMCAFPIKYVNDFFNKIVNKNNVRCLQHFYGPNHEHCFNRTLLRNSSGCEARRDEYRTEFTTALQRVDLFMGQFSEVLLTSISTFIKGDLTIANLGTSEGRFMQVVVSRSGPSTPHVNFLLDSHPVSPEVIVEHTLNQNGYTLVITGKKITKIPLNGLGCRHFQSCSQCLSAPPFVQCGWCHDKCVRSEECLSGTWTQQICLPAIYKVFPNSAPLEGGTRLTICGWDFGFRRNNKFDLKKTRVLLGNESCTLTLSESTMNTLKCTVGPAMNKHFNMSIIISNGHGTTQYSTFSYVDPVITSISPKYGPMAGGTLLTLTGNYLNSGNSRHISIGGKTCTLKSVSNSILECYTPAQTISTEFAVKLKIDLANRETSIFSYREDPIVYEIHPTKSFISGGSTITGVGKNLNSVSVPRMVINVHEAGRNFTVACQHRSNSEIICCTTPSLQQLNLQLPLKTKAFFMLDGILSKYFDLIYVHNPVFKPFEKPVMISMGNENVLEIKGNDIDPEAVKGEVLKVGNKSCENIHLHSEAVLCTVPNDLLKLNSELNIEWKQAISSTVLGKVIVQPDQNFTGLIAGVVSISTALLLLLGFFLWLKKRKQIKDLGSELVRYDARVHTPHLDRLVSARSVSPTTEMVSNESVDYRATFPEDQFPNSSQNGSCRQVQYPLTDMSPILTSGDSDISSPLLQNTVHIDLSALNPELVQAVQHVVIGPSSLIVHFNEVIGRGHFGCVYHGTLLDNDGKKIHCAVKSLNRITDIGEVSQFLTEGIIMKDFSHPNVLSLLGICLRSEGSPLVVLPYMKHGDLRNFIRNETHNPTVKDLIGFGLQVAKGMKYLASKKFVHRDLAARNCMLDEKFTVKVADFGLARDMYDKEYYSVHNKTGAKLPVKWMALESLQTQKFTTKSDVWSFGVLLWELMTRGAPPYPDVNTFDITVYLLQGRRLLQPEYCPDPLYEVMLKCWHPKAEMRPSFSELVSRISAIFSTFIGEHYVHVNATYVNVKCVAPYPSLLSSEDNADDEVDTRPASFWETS
Chain of Serine/threonine-protein kinase 24 (Homo sapiens) (Q9Y6E0 whole entry, looked up): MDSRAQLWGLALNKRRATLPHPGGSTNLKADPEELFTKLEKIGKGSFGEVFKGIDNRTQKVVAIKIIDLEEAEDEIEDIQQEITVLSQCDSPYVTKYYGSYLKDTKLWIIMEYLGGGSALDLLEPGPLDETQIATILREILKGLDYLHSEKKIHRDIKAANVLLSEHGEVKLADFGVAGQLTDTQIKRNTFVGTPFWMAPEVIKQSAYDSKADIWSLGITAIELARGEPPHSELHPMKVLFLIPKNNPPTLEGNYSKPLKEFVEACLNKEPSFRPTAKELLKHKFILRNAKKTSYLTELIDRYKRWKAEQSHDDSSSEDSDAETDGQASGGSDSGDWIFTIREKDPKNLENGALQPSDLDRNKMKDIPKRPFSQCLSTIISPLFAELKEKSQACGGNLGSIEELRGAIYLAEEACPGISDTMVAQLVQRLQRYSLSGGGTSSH
Chain of MAP kinase-interacting serine/threonine-protein kinase 2 (Homo sapiens) (Q9HBH9 whole entry, looked up): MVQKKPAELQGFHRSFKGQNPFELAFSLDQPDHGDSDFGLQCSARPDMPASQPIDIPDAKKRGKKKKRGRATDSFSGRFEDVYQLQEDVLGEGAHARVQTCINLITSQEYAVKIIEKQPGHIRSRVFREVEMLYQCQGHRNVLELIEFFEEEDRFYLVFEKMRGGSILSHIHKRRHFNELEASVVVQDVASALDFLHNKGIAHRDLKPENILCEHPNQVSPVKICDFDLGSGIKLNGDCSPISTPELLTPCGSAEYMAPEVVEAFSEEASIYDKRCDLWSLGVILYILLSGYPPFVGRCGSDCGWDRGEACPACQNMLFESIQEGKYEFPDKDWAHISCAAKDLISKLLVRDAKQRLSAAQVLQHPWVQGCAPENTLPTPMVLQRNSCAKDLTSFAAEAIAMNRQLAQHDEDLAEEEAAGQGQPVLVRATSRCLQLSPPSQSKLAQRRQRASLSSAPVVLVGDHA

**Q.** Which results are given for `O=c1cc(-c2cccc3c2Sc2ccccc2S3)oc(N2CCOCC2)c1`?
**A.** residual activity [1]: 92%; residual activity [2]: 93%; residual activity [3]: 98%; residual activity [4]: 81%; residual activity [5]: 99%; residual activity [6]: 89%; residual activity [7]: 106%; residual activity [8]: 120%; residual activity [9]: 100%; residual activity [10]: 94%; residual activity [11]: 106%; residual activity [12]: 96%; residual activity [13]: 93%; residual activity [14]: 64%; residual activity [15]: 96%; residual activity [16]: 92%; residual activity [17]: 92%; residual activity [18]: 99%; residual activity [19]: 96%; residual activity [20]: 96%

**Q.** What does the source list for `CC(C)n1cnc2c(NCc3ccccc3)nc(NCCCO)nc21`?
**A.** residual activity [1]: 111%; residual activity [2]: 99%; residual activity [3]: 77%; residual activity [4]: 69%; residual activity [5]: 98%; residual activity [6]: 82%; residual activity [7]: 101%; residual activity [8]: 79%; residual activity [9]: 90%; residual activity [10]: 80%; residual activity [11]: 82%; residual activity [12]: 86%; residual activity [13]: 57%; residual activity [14]: 72%; residual activity [15]: 96%; residual activity [16]: 82%; residual activity [17]: 85%; residual activity [18]: 99%; residual activity [19]: 96%; residual activity [20]: 89%

**Q.** With `O=C1NC(=O)c2c1c1c3ccccc3[nH]c1c1[nH]c3cc(Br)ccc3c21` as the compound, how does the residual activity [1] read?
**A.** Its residual activity is 89%.

**Q.** What about the residual activity [2] of the same compound?
**A.** The residual activity was 62%.

**Q.** And the residual activity [3]?
**A.** The residual activity was 92%.

**Q.** What about the residual activity [4] of the same compound?
**A.** The residual activity was 80%.

**Q.** And the residual activity [5]?
**A.** The residual activity was 87%.

**Q.** And the residual activity [6]?
**A.** Its residual activity is 68%.

**Q.** And the residual activity [7]?
**A.** The residual activity was 120%.

**Q.** And the residual activity [8]?
**A.** Its residual activity is 116%.

**Q.** And the residual activity [9]?
**A.** The residual activity was 48%.

**Q.** What about the residual activity [10] of the same compound?
**A.** The residual activity was 41%.

**Q.** And the residual activity [11]?
**A.** The residual activity was 104%.

**Q.** What about the residual activity [12] of the same compound?
**A.** The residual activity was 90%.

**Q.** What about the residual activity [13] of the same compound?
**A.** Its residual activity is 62%.

**Q.** What about the residual activity [14] of the same compound?
**A.** The residual activity was 73%.

**Q.** What about the residual activity [15] of the same compound?
**A.** Its residual activity is 91%.

**Q.** What about the residual activity [16] of the same compound?
**A.** The residual activity was 88%.

**Q.** What about the residual activity [17] of the same compound?
**A.** The residual activity was 85%.

**Q.** What about the residual activity [18] of the same compound?
**A.** Its residual activity is 92%.

**Q.** And the residual activity [19]?
**A.** The residual activity was 85%.

**Q.** And the residual activity [20]?
**A.** Its residual activity is 86%.

Source: ChEMBL document CHEMBL2218924, “A broad activity screen in support of a chemogenomic map for kinase signalling research and drug discovery” (Biochem J, 2013)
